# Measurements taken from the supplement of paper PMC6897291.
# Test system: RIVA
# Assay: growth inhibition by drug plus 177Lu-lilotomab satetraxetan (1 - RLU/untreated control) (fraction); higher = stronger inhibition
# Settings: 177Lu-lilotomab satetraxetan 0.5 ug/ml
# Procedure: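 RIVA (RI-1) ABC-DLBCL cells were pretreated or not for 18 h with 0.5 ug/ml 177Lu-lilotomab satetraxetan (600 MBq/mg), washed and seeded (3000 cells/well) on 384-well plates pre-printed with the Selleck Cambridge Cancer Compound library. Viability was read by RealTime-Glo luminescence on days 3-6 after seeding. Effect = 1 - RLU/mean RLU of the 48 untreated no-drug control wells per plate; Bliss score = (M-E)/(1-Fa).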
Compound,"growth inhibition by drug plus 177Lu-lilotomab satetraxetan (10 nM, time (day): 3)","growth inhibition by drug plus 177Lu-lilotomab satetraxetan (10 nM, time (day): 4)","growth inhibition by drug plus 177Lu-lilotomab satetraxetan (10 nM, time (day): 5)","growth inhibition by drug plus 177Lu-lilotomab satetraxetan (10 nM, time (day): 6)","growth inhibition by drug plus 177Lu-lilotomab satetraxetan (100 nM, time (day): 3)","growth inhibition by drug plus 177Lu-lilotomab satetraxetan (100 nM, time (day): 4)","growth inhibition by drug plus 177Lu-lilotomab satetraxetan (100 nM, time (day): 5)","growth inhibition by drug plus 177Lu-lilotomab satetraxetan (100 nM, time (day): 6)"
O=C(Oc1ccc([N+](=O)[O-])cc1)N1CCC(C(O)(c2ccc3c(c2)OCO3)c2ccc3c(c2)OCO3)CC1,0.375,0.498,0.518,0.517,0.429,0.517,0.523,0.501
N[C@@H](Cc1ccc(N(CCCl)CCCl)cc1)C(=O)O [Melphalan],0.357,0.502,0.516,0.527,0.365,0.48,0.492,0.494
O=P1(N(CCCl)CCCl)NCCCO1 (stereo not given) [Cyclophosphamide monohydrate],0.338,0.47,0.502,0.506,0.305,0.403,0.426,0.394
C=C1C[C@@H]2[C@H](CC[C@]3(C)C(=O)CC[C@@H]23)[C@@]2(C)C=CC(=O)C=C12 [Exemestane],0.609,0.639,0.647,0.653,0.483,0.528,0.533,0.543
Cn1cc(C2=C(c3cn(C4CCN(Cc5ccccn5)CC4)c4ccccc34)C(=O)NC2=O)c2ccccc21,0.515,0.546,0.557,0.564,0.356,0.435,0.443,0.436
